Reference: PubChem BioAssay (Tox21)
Inconclusive results are not listed. Calls of active or inactive are those of the source. Unless noted, calls come from the whole dose curve; as a rule, active = well fitted curve in the direction sought with a large enough effect in the repeat runs; inconclusive = weak or mixed curves; inactive = flat fitted curve, though single readings scatter.

Legend:
[1] = qHTS assay to test for compound auto fluorescence at 535 nm (green) in HEK293 cells (AID 720680)
[2] = qHTS assay to test for compound auto fluorescence at 460 nm (blue) in HEK293 cell free culture (AID 720681)
Method in brief: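 Test compounds were pinned into cell-free culture medium (DMEM with 10% FBS) and fluorescence was read directly at Ex/Em 405/460 nm. Signals were expressed as fluorescence equivalents of triamterene, with DMSO vehicle as control.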

[3] = qHTS assay to test for compound auto fluorescence at 535 nm (green) in HEK293 cell free culture (AID 720682)
Method in brief: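 Steps: dispense DMEM/10% FBS into empty wells; pin in compound or DMSO; measure fluorescence at 485/535 nm. Values are fluorescein equivalents.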

[4] = qHTS assay to test for compound auto fluorescence at 590 nm (red) in HEK293 cell free culture (AID 720683)
Method in brief: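 Tox21 10K library compounds were pinned into cell-free DMEM with 10% FBS and fluorescence was read at excitation 540 nm. Activity is expressed as Rose Bengal sodium equivalency.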

[5] = qHTS assay to test for compound auto fluorescence at 590 nm (red) in HepG2 cell free culture (AID 720684)
Method in brief: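 Red fluorescence (540 nm excitation, 590 nm emission) was measured after compound transfer into cell-free MEM supplemented with 10% FBS. Values are equivalencies against Rose Bengal sodium.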

[6] = qHTS assay to test for compound auto fluorescence at 460 nm (blue) in HepG2 cell free culture (AID 720685)
Method in brief: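 Compound (23 nL) or DMSO pinned into cell-free MEM with 10% FBS; blue fluorescence read at 405/460 nm excitation/emission, expressed as auto-fluorescence equivalency to triamterene.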

[7] = qHTS assay to test for compound auto fluorescence at 535 nm (green) in HepG2 cell free culture (AID 720686)
[8] = qHTS assay to test for compound auto fluorescence at 460 nm (blue) in HepG2 cells (AID 720687)
Method in brief: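 Cells (2,000/well in MEM with 10% FBS) attached overnight at 37 C, then were exposed to compound or DMSO for 1 hr at 37 C, 5% CO2. Fluorescence read at Ex/Em 405/460 nm, expressed as triamterene-equivalent signal.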

[9] = molecular target: Glucocorticoid receptor (Homo sapiens) (UniProt P04150); test: qHTS assay to identify small molecule agonists of the glucocorticoid receptor (GR) signaling pathway (AID 720691; active = well fitted activation curve with a large enough effect in the signal ratio in the repeat runs, not every such curve was filed as active; the % refers to the signal ratio)
Chain of Glucocorticoid receptor (Homo sapiens) (P04150 whole entry, looked up): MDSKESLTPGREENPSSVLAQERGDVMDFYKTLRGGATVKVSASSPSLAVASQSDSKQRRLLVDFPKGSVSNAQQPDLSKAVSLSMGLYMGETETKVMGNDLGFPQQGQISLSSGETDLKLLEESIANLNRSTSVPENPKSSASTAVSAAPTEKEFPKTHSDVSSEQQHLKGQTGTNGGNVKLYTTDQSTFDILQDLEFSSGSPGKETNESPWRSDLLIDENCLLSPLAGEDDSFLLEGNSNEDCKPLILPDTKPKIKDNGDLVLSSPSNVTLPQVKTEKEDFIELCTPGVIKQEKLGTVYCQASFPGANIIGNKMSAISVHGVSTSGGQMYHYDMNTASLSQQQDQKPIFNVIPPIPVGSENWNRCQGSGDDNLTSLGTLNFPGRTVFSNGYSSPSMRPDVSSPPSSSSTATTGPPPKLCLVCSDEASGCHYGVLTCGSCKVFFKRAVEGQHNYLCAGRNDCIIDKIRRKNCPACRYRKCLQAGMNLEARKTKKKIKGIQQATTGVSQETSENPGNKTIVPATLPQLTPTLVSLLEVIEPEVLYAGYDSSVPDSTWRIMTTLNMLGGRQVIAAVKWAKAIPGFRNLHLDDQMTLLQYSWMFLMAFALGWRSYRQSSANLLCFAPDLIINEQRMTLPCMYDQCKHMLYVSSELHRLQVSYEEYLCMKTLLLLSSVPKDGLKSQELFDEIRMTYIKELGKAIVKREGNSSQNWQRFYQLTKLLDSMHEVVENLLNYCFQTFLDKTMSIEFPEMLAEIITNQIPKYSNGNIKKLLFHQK
Method in brief: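 Beta-lactamase reporter activity, read as fluorescence intensity, was measured in GR-bla HeLa cells exposed to compounds for 18 h at 37 C and then loaded with LiveBLAzer B/G FRET substrate for 2 h at room temperature.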

[10] = molecular target: Glucocorticoid receptor (Homo sapiens) (UniProt P04150); test: qHTS assay to identify small molecule antagonists of the glucocorticoid receptor (GR) signaling pathway (AID 720692; active = well fitted inhibition curve with a large enough effect in the signal ratio in the repeat runs, not every such curve was filed as active; the % refers to the signal ratio)
Method in brief: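 Fluorescence from cleaved LiveBLAzer B/G FRET substrate reports GRE-driven beta-lactamase in HeLa cells; compounds are tested against 5 nM dexamethasone (final) over 18 h at 37 C, substrate incubation 2 h at room temperature.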
% is set by controls: 0 for no effect and ±100 for the full control effect.

O=CCCc1ccccc1
inactive: outcome [1] | outcome [2] | outcome [3] | outcome [4] | outcome [5] | outcome [6] | outcome [7] | outcome [8]

CCCCOc1cc(C(=O)NCCN(CC)CC)c2ccccc2n1
inactive: fluorescence, % of fluorescein [1] 0.0154% [at 18.6 µM] | fluorescence, % of fluorescent control [2] 0.0819% [at 18.6 µM] | activity change [3] -0.0175% [at 18.6 µM] | fluorescence, % of fluorescent control [4] -0.187% [at 18.6 µM] | fluorescence, % of Rose Bengal [5] 0.52% [at 18.6 µM] | fluorescence, % of fluorescent control [6] 0.0544% [at 18.6 µM] | fluorescence, % of fluorescein control [7] -0.0334% [at 18.6 µM] | fluorescence, % of fluorescent control [8] -0.0681% [at 18.6 µM] | Potency [9]

CCN(CCCc1ccccc1)CCCc1ccccc1
inactive: fluorescence, % of fluorescein [1] 0.159% [at 18.6 µM] | fluorescence, % of fluorescent control [2] -0.0197% [at 18.6 µM] | activity change [3] 0.0298% [at 18.6 µM] | fluorescence, % of fluorescent control [4] 0.107% [at 18.6 µM] | fluorescence, % of Rose Bengal [5] -0.137% [at 18.6 µM] | fluorescence, % of fluorescent control [6] 0.009% [at 18.6 µM] | fluorescence, % of fluorescein control [7] 0.0299% [at 18.6 µM] | fluorescence, % of fluorescent control [8] -0.0033% [at 18.6 µM]

Cc1nnc(SCC2=C(C(=O)O)N3C(=O)[C@@H](NC(=O)Cn4cnnn4)[C@H]3SC2)s1
inactive: outcome [1] | outcome [2] | outcome [3] | outcome [4] | outcome [5] | outcome [6] | outcome [7] | outcome [8]

ICCc1ccccc1
inactive: outcome [1] | outcome [2] | outcome [3] | outcome [4] | outcome [5] | outcome [6] | outcome [7] | outcome [8]

O=Cc1ccc(F)c(Br)c1
inactive: outcome [1] | outcome [2] | outcome [3] | outcome [4] | outcome [5] | outcome [6] | outcome [7] | outcome [8]

C=CCCC=C
inactive: outcome [1] | outcome [2] | outcome [3] | outcome [4] | outcome [5] | outcome [6] | outcome [7] | outcome [8]

Cn1cnc2c(F)c(Nc3ccc(Br)cc3Cl)c(C(=O)NOCCO)cc21
inactive: outcome [1] | outcome [2] | outcome [3] | outcome [4] | outcome [5] | outcome [6] | outcome [7] | outcome [8]

CC(C)CCCCCCc1ccc(OCCOCCO)cc1
inactive: outcome [1] | outcome [2] | outcome [3] | outcome [4] | outcome [5] | outcome [6] | outcome [7] | outcome [8]

CCOc1ccc(OCC)c(Cl)c1
inactive: outcome [1] | outcome [2] | outcome [3] | outcome [4] | outcome [5] | outcome [6] | outcome [7] | outcome [8] | Potency [9]

CCCCc1ccc2nc(NC(=O)OC)[nH]c2c1
inactive: fluorescence, % of fluorescein [1] -0.231% [at 18.6 µM] | fluorescence, % of fluorescent control [2] -0.0022% [at 18.6 µM] | activity change [3] 0.0865% [at 18.6 µM] | fluorescence, % of fluorescent control [4] 0.113% [at 18.6 µM] | fluorescence, % of Rose Bengal [5] 0.0227% [at 18.6 µM] | fluorescence, % of fluorescent control [6] -0.0558% [at 18.6 µM] | fluorescence, % of fluorescein control [7] -0.0094% [at 18.6 µM] | fluorescence, % of fluorescent control [8] -0.0106% [at 18.6 µM]

CN(CC1(C)CCCO1)S(=O)(=O)c1ccc(Cl)c(S(N)(=O)=O)c1 (stereo not given)
inactive: outcome [1] | outcome [2] | outcome [3] | outcome [4] | outcome [5] | outcome [6] | outcome [7] | outcome [8]

Cc1ncc(CO)c(CN)c1O
inactive: outcome [1] | outcome [2] | outcome [3] | outcome [4] | outcome [5] | outcome [6] | outcome [7] | outcome [8]

Nc1cccc(S(=O)(=O)O)c1
inactive: outcome [1] | outcome [2] | outcome [3] | outcome [4] | outcome [5] | outcome [6] | outcome [7] | outcome [8] | Potency [9]

O=C1CCC(C2CCCCC2)CC1
inactive: outcome [1] | outcome [2] | outcome [3] | outcome [4] | outcome [5] | outcome [6] | outcome [7] | outcome [8] | Potency [9] | Potency [10]

C=CCCCCCCCCO
inactive: outcome [1] | outcome [2] | outcome [3] | outcome [4] | outcome [5] | outcome [6] | outcome [7] | outcome [8] | Potency [9] | Potency [10]

CCOc1ccccc1N
inactive: outcome [1] | outcome [2] | outcome [3] | outcome [4] | outcome [5] | outcome [6] | outcome [7] | outcome [8] | Potency [9] | Potency [10]

O=C(O)c1cccc(Cl)c1Cl
inactive: outcome [1] | outcome [2] | outcome [3] | outcome [4] | outcome [5] | outcome [6] | outcome [7] | outcome [8] | Potency [9] | Potency [10]

CO[Si](C)(C)OC
inactive: outcome [1] | outcome [2] | outcome [3] | outcome [4] | outcome [5] | outcome [6] | outcome [7] | outcome [8] | Potency [9] | Potency [10]

CC(C)CC(=O)OCc1ccccc1
inactive: outcome [1] | outcome [2] | outcome [3] | outcome [4] | outcome [5] | outcome [6] | outcome [7] | outcome [8] | Potency [9] | Potency [10]
